Cy5 interf NS3h = Cy5 fluorescence quenchers or enhancers, artefact control for HCV NS3 helicase inhibitor project, biochemical, ChemBridge library, Cy5 readout; Cy5-dT15 DNA with NS3h, fluorescence interference; actives lie on both sides; signal over control mean, under 1 quenches; fluorescence interference ratio at 100 µM; 16,000 compounds, 6% hits;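 active = compound fluorescence over control fluorescence at most 0.8, a quencher, or at least a set upper limit, an enhancer; inactive = ratio between 0.8 and the set upper limit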
HCV NS3h FP = HCV NS3 helicase inhibitors, primary screen, biochemical, fluorescence polarization, ChemBridge library; Hepatitis C virus NS3 helicase; 16,000 compounds, 1.6% hits; inhibition, % at 100 µM; NS3h Cy5-dT15 DNA binding; AID 687043, 2013;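 active = inhibition above the average over every tested compound plus 3 SD, cut at about 40% in these data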
NS3h confirm = HCV NS3 helicase inhibitors, retest, confirmation, biochemical, fluorescence polarization, ChemBridge library; shares compounds with HCV NS3h FP; 240 compounds, 20% hits; inhibition, % at 100 µM; NS3h binding to Cy5-dT15 DNA;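 active = percent inhibition of 50% or more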
SSB FP counter = E. coli SSB-DNA binding inhibitors, counter-screen for HCV NS3 helicase inhibitor project, biochemical, fluorescence polarization, selected ChemBridge compounds | AID 720486, 2013 | 240 compounds, 40% hits | E. coli SSB binding Cy5-dT15 | shares compounds with HCV NS3h FP | inhibition, % at 100 µM;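 active = inhibition of at least 50%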;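 note: displacers lower Cy5 polarization so higher inhibition means more SSB displaced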
Target sequence (P0AGE0 whole entry, looked up): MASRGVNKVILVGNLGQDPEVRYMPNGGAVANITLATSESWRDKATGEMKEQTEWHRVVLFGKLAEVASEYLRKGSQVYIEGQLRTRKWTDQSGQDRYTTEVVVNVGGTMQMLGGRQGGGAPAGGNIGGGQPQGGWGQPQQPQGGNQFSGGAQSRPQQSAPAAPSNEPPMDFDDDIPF
Cy5 SSB interf = Cy5 fluorescence interference with SSB-bound oligo, artefact control for HCV NS3 helicase inhibitor project, biochemical, E. coli SSB, selected ChemBridge compounds. shares compounds with HCV NS3h FP. 240 compounds, 8% hits. AID 720487, 2013. Cy5-dT15/E. coli SSB fluorescence interference; actives lie on both sides. fluorescence interference ratio at 100 µM;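 active = fluorescence interference ratio at or above 1.2, signal boosting, or at or below 0.8, signal quenching; inactive = ratio between 0.8 and 1.2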;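 note: ratio of compound well signal to mean negative control signal so 1 means no effect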
Cy5 fluor confirm = Cy5-DNA-NS3h complex fluorescence interference, confirmation, artefact control for HCV NS3 helicase inhibitor project, biochemical, ChemBridge library | fluorescence interference ratio at 100 µM, hits read low | 240 compounds, 44% hits | Cy5-dT15 DNA/NS3h fluorescence interference counterscreen | AID 720489, 2013 | shares compounds with HCV NS3h FP;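 active = fluorescence interference ratio at or below 0.8 quencher or at or above a set limitenhancer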;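 note: ratio of compound fluorescence to mean of negative controls so 1 means no interference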
* = called active by the depositor; . = not tested or not shown. A selection: hits, their analogues and other compounds. The true share with any hit is near 7.6%.

SMILES | Cy5 interf NS3h | HCV NS3h FP | NS3h confirm | SSB FP counter | Cy5 SSB interf | Cy5 fluor confirm
O=C(NC(=S)Nc1ccc2oc(-c3ccc(Cl)c(Cl)c3)nc2c1)c1ccccc1 | 1.2* | 102* | 17 | 38 | 0.97 | 0.8*
NC(=S)N/N=C\c1ccc(-c2cc(Cl)cc(Cl)c2)o1 | 0.92 | 3 | . | . | . | .
COc1ccc(N(CC(=O)NCC2CCCO2)S(=O)(=O)c2ccc(OC)c(OC)c2)cc1 (stereo not given) | 1 | 3 | . | . | . | .
CC1CC(Nc2ccccc2)c2ccccc2N1C(=O)COc1ccc(Cl)cc1 (stereo not given) | 1 | 9 | . | . | . | .
CCC(c1ccccc1)c1nnc(NC(=O)Nc2cccc(Cl)c2)s1 (stereo not given) | 1.2* | 47* | 4 | 9 | 1 | 0.74*
CCOC(=O)c1sc(NC(=O)c2nn3c(c2Cl)NC(c2cccs2)CC3C(F)(F)F)c(C(=O)OCC)c1C (stereo not given) | 1 | 16 | . | . | . | .
CCN(C)c1ccc(C=C2C(=O)NC(=O)NC2=O)cc1 | 1.9* | 92* | 111* | 95* | 1.5* | 2.2*
O=C(c1ccc(Cl)c(Cl)c1)N1CCN(c2ccc([N+](=O)[O-])c(N3CCOCC3)c2)CC1 | 0.65* | 22 | . | . | . | .
Cc1nc(C=C2C(=O)C=Cc3ccccc32)c(O)o1 | 1.1 | -2 | . | . | . | .
O=C(O)c1cccc2c1NC(c1cccc3ccccc13)C1CC=CC21 (stereo not given) | 0.95 | 50* | 18 | 49 | 1 | 0.86
CC1=NN(c2ccc(S(N)(=O)=O)cc2)C(=O)/C1=C\c1ccc(C(C)C)cc1 | 0.94 | 7 | . | . | . | .
Cc1ccc(NC(=O)CN(c2ccc(Cl)cc2)S(C)(=O)=O)cc1C | 1 | 16 | . | . | . | .
O=[N+]([O-])c1ccc(N2CCN(S(=O)(=O)c3ccc(Cl)cc3)CC2)cc1N1CCOCC1 | 0.95 | 16 | . | . | . | .
CCc1cc(=O)oc2cc(C)cc(OC(C)=O)c12 | 1.1 | 1 | . | . | . | .
CCCC(=O)Nc1cc(OC)ccc1OC | 0.74* | 16 | . | . | . | .
CCc1ccccc1NC(=O)c1c(NC(=O)c2cccs2)sc2c1CCCCC2 | 1.1 | 7 | . | . | . | .
COc1ccc(CCN2C(=O)/C(=C\c3cccs3)SC2=S)cc1OC | 1 | -3 | . | . | . | .
Cc1oc(C(=O)O)cc1CSCc1cc(C(=O)O)oc1C | 1.1 | 2 | . | . | . | .
O=C1NC(=S)N(c2ccccc2)C(=O)/C1=C/c1ccc(-c2ccc(Cl)c(C(=O)O)c2)o1 | 1 | 93* | 40 | 90* | 0.95 | 0.78*
Cc1cc(NS(=O)(=O)c2ccc(NC(=O)C(C)Oc3cccc(Cl)c3)cc2)nc(C)n1 (stereo not given) | 1.1 | 9 | . | . | . | .
O=c1oc2ccccc2c(O)c1C=C1C=Nc2ccccc21 | 1 | 46* | 31 | 39 | 0.91 | 0.96
O=c1c2c(nc3cc(-c4cccs4)[nH]n13)CCS2 | 1.1 | 60* | -2 | 25 | 1 | 0.81
O=C(Nc1ccccc1)Nc1ncccn1 | 0.78* | 12 | . | . | . | .
COc1cc(NC(=O)c2cccc(Br)c2)cc(OC)c1 | 1 | 15 | . | . | . | .
CCOc1cc(/C=C2\C(=O)NN(c3ccc(Cl)c(Cl)c3)C2=O)ccc1OC(C)=O | 0.84 | 38 | 29 | 11 | 0.88 | 0.87
SMILES | Cy5 interf NS3h | HCV NS3h FP | NS3h confirm | SSB FP counter | Cy5 SSB interf | Cy5 fluor confirm
CCOc1ccc(C(=O)Nc2ccc(-c3cc4ccccc4oc3=O)cc2)cc1 | 0.94 | -4 | . | . | . | .
COc1ccccc1NC(=O)C(=O)NCCc1ccc(OC)c(OC)c1 | 0.93 | -5 | . | . | . | .
Cc1ccccc1OCC(=O)NC1CC(C)(C)NC(C)(C)C1 | 1.1 | 4 | . | . | . | .
O=C(O)c1cccc(COc2ccc(C=C3C(=O)c4ccccc4C3=O)cc2)c1 | 0.95 | 34 | . | . | . | .
O=c1c2cc3c(=O)n(-c4ccc(S)cc4)c(=O)c3cc2c(=O)n1-c1ccc(S)cc1 | 0.7* | 4 | . | . | . | .
Cc1ccc(-c2ccc(OC(=O)COc3ccccc3Cl)cc2)cc1 | 1 | 6 | . | . | . | .
O=C1C(=Cc2ccccc2F)C(=O)c2ccccc21 | 0.99 | 61* | 37 | 10 | 0.96 | 0.74*
NS(=O)(=O)c1ccc(NC(=S)NC(=O)c2ccccc2)cc1 | 1 | 50* | 37 | 83* | 1 | 1
Cc1ccc(NC2=NS(=O)(=O)c3cc([N+](=O)[O-])ccc32)cc1 | 1.1 | 5 | . | . | . | .
CCOC(=O)COc1ccc(/C=C2/C(=O)NN(c3ccc(I)cc3)C2=O)cc1OC | 0.88 | 3 | . | . | . | .
COc1cc(C2C(C(=O)/C=C/c3ccccc3)=C(O)C(=O)N2c2ccccc2)ccc1O (stereo not given) | 0.96 | 2 | . | . | . | .
CCOC(=O)C1=C(C(=O)OCC)SC(=C2C(=S)C(C)(C)N(C(=O)CN3C(=O)CCC3=O)c3ccc(C)cc32)S1 | 0.96 | 12 | . | . | . | .
O=C(Nc1ccc(O)cc1)c1cccc(F)c1 | 1 | 6 | . | . | . | .
COc1ccc(OC)c(Cn2c(O)c(C=C3C=CC=N3)c(=O)[nH]c2=O)c1 | 0.88 | 17 | . | . | . | .
COc1cc(OC)c([N+](=O)[O-])cc1/C=C(/C#N)C(=O)Nc1ccccc1 | 1.1 | -1 | . | . | . | .
O=C(COc1cccc([N+](=O)[O-])c1)Nc1cccc(-c2nc3ccccc3[nH]2)c1 | 0.96 | -11 | . | . | . | .
N#CC1=C(S)NC(=O)C(C#N)C12CCCCC2 (stereo not given) | 0.96 | 44* | 19 | 39 | 0.94 | 0.9
CNC(=O)C(C)NC(=O)C12CC3CC(CC(C3)C1)C2 (stereo not given) | 1.1 | 0 | . | . | . | .
CCOC(=O)c1ccc(NC(=O)CCNC(=O)c2ccccc2NC(=O)c2ccc(OC)cc2)cc1 | 1 | 9 | . | . | . | .
Cc1c(N2C(=O)/C(=C/c3ccc(OC(=O)c4cccc([N+](=O)[O-])c4)cc3)SC2=S)c(=O)n(-c2ccccc2)n1C | 0.95 | 15 | . | . | . | .
CCOc1ccc(N2C(=O)NC(=O)/C(=C\c3ccc(-c4ccccc4C(=O)O)o3)C2=O)cc1 | 1 | 67* | 41 | 39 | 0.96 | 0.95
C=CCc1cccc2cc(C(=O)Nc3cccc4c3C(=O)c3ccccc3C4=O)c(=O)oc12 | 0.94 | 58* | -1 | -3 | 1 | 1
COc1ccc(C(=O)NCCNc2ccc([N+](=O)[O-])cc2)cc1OC | 1.1 | 40 | 13 | 8 | 0.94 | 0.72*
Clc1ccc(/C=N\n2cnnc2)cc1 | 1.1 | 1 | . | . | . | .
O=C(/C=C/c1ccc(-c2cccc([N+](=O)[O-])c2)o1)c1cccs1 | 1.1 | -5 | . | . | . | .
COc1cc(/C=C2\C(=O)NN(c3ccccc3)C2=O)cc(Br)c1OCC(=O)O | 1.1 | 29 | . | . | . | .
